Compounds without any hit were thinned out: in the full panel of roughly 83,000, 20% have a hit.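 Step 1: grow cells in 96-well plates. Step 2: add test compound at a single concentration. Step 3: incubate 48 h. Step 4: record percent growth.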 A number with no mark means an inactive call. Activity calls are given as the source filed them. The calls were made as follows: active = growth percent below 10; inactive = the rest.
Legend:
Test in all cases: NCI-60 one-dose screen, 48 h (100 = growth as untreated, 0 = no growth, -100 = all killed)
Conditions in all cases: 10 µM unless noted
DU-145 prostate = test system: DU-145 prostate
K-562 leukemia = test system: K-562 leukemia
MALME-3M melanoma = test system: MALME-3M melanoma
MDA-MB-231 breast = test system: MDA-MB-231 breast
RXF 393 renal = test system: RXF 393 renal
SF-268 CNS = test system: SF-268 CNS
SF-295 CNS = test system: SF-295 CNS
SF-539 CNS = test system: SF-539 CNS
UACC-257 melanoma = test system: UACC-257 melanoma
M14 melanoma = test system: M14 melanoma
HCT-15 colon = test system: HCT-15 colon
HT29 colon = test system: HT29 colon
SNB-19 CNS = test system: SNB-19 CNS
U251 CNS = test system: U251 CNS
PC-3 prostate = test system: PC-3 prostate
SK-MEL-5 melanoma = test system: SK-MEL-5 melanoma
UACC-62 melanoma = test system: UACC-62 melanoma
LOX IMVI melanoma = test system: LOX IMVI melanoma
SK-MEL-28 melanoma = test system: SK-MEL-28 melanoma

SMILES | growth (DU-145 prostate) | growth (K-562 leukemia) | growth (MALME-3M melanoma) | growth (MDA-MB-231 breast) | growth (RXF 393 renal) | growth (SF-268 CNS) | growth (SF-295 CNS) | growth (SF-539 CNS) | growth (UACC-257 melanoma) | growth (M14 melanoma) | growth (HCT-15 colon) | growth (HT29 colon) | growth (SNB-19 CNS) | growth (U251 CNS) | growth (PC-3 prostate) | growth (SK-MEL-5 melanoma) | growth (UACC-62 melanoma) | growth (LOX IMVI melanoma) | growth (SK-MEL-28 melanoma)
O=C1CCc2c(sc3[nH]c(=S)n(Cc4ccccc4)c(=O)c23)C1 | 64.1% | 11.5% | 69% | 16.5% | 20.8% | 19.4% | -13.9% (active) | -12.6% (active) | 29.1% | 18.9% | 7.5% (active) | 79.6% | 11.8% | 8.09% (active) | 13.9% | -75.6% (active) | 8.72% (active) | 11.7% | 25%
CCN(CC)CC#CCOC(=O)[C@]1(C)CCC[C@@]2(C)[C@H]1CC(C=O)=C1C=C(C(C)C)CC[C@@H]12 | 90.1% | 20.7% | 82.3% | 76% | 61.2% | 75.8% | 71.8% | 49.1% | 85.4% | 56.4% | 40.9% | 9.02% (active) | 77.1% | 57.2% | 45.4% | 42.8% | 68.9% | 73.2% | 87.4%
CCCCCCCCCC(=O)Oc1ccc(/C(=C(/C)Cc2cccc(OC)c2)c2ccc(OCCN(C)C)cc2)cc1 | 108% | 100% | 115% | 105% | 115% | 100% | 107% | 103% | 110% | 105% | 105% | 109% | 109% | 110% | 110% | 107% | 97.8% | 102% | 114%
Cc1ccc2cnc(N)c(C#Cc3cncc(C(=O)Nc4ccc(CN5CCN(C)CC5)c(C(F)(F)F)c4)c3)c2c1 | -95.8% (active) | -50.5% (active) | -83.4% (active) | -94.8% (active) | -93% (active) | -69% (active) | -87.2% (active) | -99.2% (active) | -64.7% (active) | -62.2% (active) | -91.9% (active) | -69.9% (active) | -99.1% (active) | -89.5% (active) | -71% (active) | -95.6% (active) | -85.5% (active) | -92.4% (active) | -90.8% (active)
COc1ccc(S(=O)(=O)NCCCNc2cc(-c3c(-c4cccc(OC)c4)nc4sccn34)ccn2)cc1 | 46.4% | 25.6% | 66.1% | 46.8% | 56% | 44.9% | 40.5% | 61.9% | 53.3% | 45% | 35.7% | 35% | 62.7% | 59.4% | 26.9% | -10.9% (active) | 20.4% | 46.6% | 65.5%
COc1cc2c(c(OC)c1OC)-c1ccc(N=NC(N)=S)c(=O)cc1[C@@H](NC(C)=O)CC2 | -40.1% (active) | 9.08% (active) | 61.2% | 9.7% (active) | -13.5% (active) | 9.15% (active) | 6.76% (active) | 1.01% (active) | 49.5% | -39.1% (active) | 76.4% | -2.5% (active) | 27.9% | 9.3% (active) | 57.3% | -33.2% (active) | 17.2% | 13.5% | 53.6%
CN1CCN(Cc2ccc(NC(=O)c3cncc(C#Cc4cnc(N)c5cccnc45)c3)cc2C(F)(F)F)CC1 | 24.6% | 1.39% (active) | -56.8% (active) | -20% (active) | -18.2% (active) | 26.3% | 12.7% | -28.3% (active) | 18.8% | -18.8% (active) | 22.9% | 7.8% (active) | 39.8% | 33.9% | 29.3% | -23.6% (active) | -47.6% (active) | -76.6% (active) | -2.55% (active)
Fc1ccc(Cc2ccc(F)cc2)cc1 | 113% | 96.7% | 106% | 107% | 118% | 101% | 113% | 102% | 108% | 106% | 116% | 111% | 102% | 98.5% | 102% | 101% | 101% | 97.9% | 105%
CSc1nc2sc3c(c2c(=O)n1-c1ccc(C(C)C)cc1)CCC(=O)C3 | 40.5% | 2.37% (active) | 2.52% (active) | -17.1% (active) | -2.94% (active) | 18.9% | 4.21% (active) | -22.1% (active) | 84.7% | 10.1% | -15.9% (active) | 11.4% | 9.58% (active) | -80% (active) | -6.64% (active) | -79.9% (active) | -20.8% (active) | -39.6% (active) | 28.7%
COc1ccc(C2c3ccc4ccccc4c3Oc3ncnc(N)c32)cc1 (centres undefined) | 102% | 41.2% | 93.1% | 64.8% | 85.5% | 86.2% | 87% | 88.2% | 98.5% | 83% | 88.5% | 104% | 91.2% | 92.8% | 71.9% | 85.5% | 66.9% | 76.5% | 91.9%
COc1cccc(-c2cn3c(ccc4ccccc43)n2)c1 | 39% | 13.2% | 36.9% | 44.9% | -5.05% (active) | 56% | 10.6% | 12.5% | 58.7% | 30.2% | 21.9% | 20.1% | 38.3% | 38.4% | 34.8% | 9.42% (active) | 34.4% | 31.6% | 60%
C(=N\Nc1ccccn1)/c1ccccn1 | 9.51% (active) | 19.3% | -2.58% (active) | 47.6% | 17% | -0.109% (active) | 21.7% | 7.48% (active) | -18.9% (active) | -35.8% (active) | 42.7% | 19% | 40.4% | 13.4% | 63.5% | -4.55% (active) | 2.66% (active) | -11.6% (active) | 34.8%
CCCCCCNC(=O)Oc1ccc(/C(=C(\C)c2ccccc2)c2ccc(OCCN(CC)CC)cc2)cc1 | 87.7% | 2.08% (active) | 33% | 68.9% | 32.7% | 55.8% | 83.1% | 50% | -1.51% (active) | -40.1% (active) | 4.48% (active) | -16.1% (active) | 63.6% | 38.2% | 45.4% | 41.9% | 18.4% | 67.8% | 61.1%
CC1=C(C)C(=O)OC([C@](C)(O)[C@]2(O)CC[C@@]3(O)[C@@H]4C[C@H]5O[C@]56CC=CC(=O)[C@]6(C)[C@H]4CC[C@]23COC(=O)c2ccc(C)o2)C1 (some centres undefined) | -92.1% (active) | 1.46% (active) | -85% (active) | -54.8% (active) | -88.8% (active) | -55.8% (active) | -24.5% (active) | -91.2% (active) | -58.7% (active) | -0.794% (active) | -86.2% (active) | -73.6% (active) | -85% (active) | -85.2% (active) | -35% (active) | -80.6% (active) | -83.3% (active) | -95% (active) | -86.1% (active)
COc1cc2c(=O)n(CC3CCCCC3)c3c4cc[nH]c4ncc3c2cc1OC | 50.3% | 5.36% (active) | 65.9% | 25.5% | -4.27% (active) | 28.8% | 42.9% | -7.56% (active) | 84.9% | 49.2% | 32.1% | 32% | 57.5% | 30.3% | 43.4% | 39.3% | 74.4% | 12.3% | 77.8%
O=[N+]([O-])c1cccc(-c2nc3sccn3c2-c2ccnc(NCCCNS(=O)(=O)c3ccc(F)cc3)n2)c1 | 10.6% | 7.51% (active) | -9.59% (active) | 44.9% | 53.4% | 9.32% (active) | 5.57% (active) | 26.5% | 0.0199% (active) | 0.021% (active) | -3.76% (active) | 18.4% | 29.3% | 26.8% | -3.27% (active) | -76.7% (active) | -45% (active) | -21.3% (active) | -1.76% (active)

— PubChem BioAssay (NCI)
